Assay outcomes (PubChem)
DRD3 agonist = D3 dopamine receptor (human) agonism | P35462 | AID 652048 | D3R DiscoveRx beta-arrestin cells, luminescence, 90 min | hit rate 0.58% among 410,000 | max activation, %; in the data active means max activation above about 30%; further: 0% is about no effect
Target sequence (P35462 whole entry, looked up): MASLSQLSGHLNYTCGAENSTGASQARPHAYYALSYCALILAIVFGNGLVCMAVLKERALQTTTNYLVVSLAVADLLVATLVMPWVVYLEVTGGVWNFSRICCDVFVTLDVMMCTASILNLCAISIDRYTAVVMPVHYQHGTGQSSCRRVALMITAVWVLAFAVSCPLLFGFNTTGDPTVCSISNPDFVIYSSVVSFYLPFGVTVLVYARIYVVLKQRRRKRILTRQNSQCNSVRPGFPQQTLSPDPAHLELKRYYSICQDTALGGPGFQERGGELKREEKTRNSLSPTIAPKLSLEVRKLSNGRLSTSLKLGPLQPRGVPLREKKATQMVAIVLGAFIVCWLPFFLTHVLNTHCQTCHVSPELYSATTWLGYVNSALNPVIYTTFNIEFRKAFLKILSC
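Agonist mode: compounds and dopamine controls were applied to plated cells for 90 min at 37 degrees C after an overnight attachment at 1500 cells/well. Luminescent read-out followed 30 - 60 minutes at room temperature with DiscoveRx detection reagent.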
IL1B secr inh = inflammasome signaling inhibition, IL-1 beta readout; hit rate 4.7% among 360,000; THP-1 LPS/ATP IL-1B secretion, AlphaLISA, 16 h; active compounds read low; activity change, % at 57.5 µM; in the data active means activity change below about -50%; inconclusive means mostly about -30% to -49%; further: on the % scale 0 is the no-effect control and ±100 the full control effect
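Secreted IL-1B measured by AlphaLISA bead assay after 16 h compound exposure of THP-1 cells; compounds (final up to 57.5 uM) added 1 h before LPS (250 ng/mL) and ATP (1.25 mM) stimulation; lower signal means less secretion.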
TDP1 cell noCPT = qHTS for Inhibitors of human tyrosyl-DNA phosphodiesterase 1 (TDP1): qHTS in cells in absence of CPT; Potency, µM (highest dose often 46.2 µM), for the others: at the highest dose activity change, negative = growth inhibition, most hits filed as inhibitors; hit rate 15% among 420,000; DT40 Tdp1-/- hTDP1 cells, no CPT, ATP luminescence, 48 h; further: potency means the concentration at half of the fitted maximal effect; on the % scale 0 is the no-effect control and ±100 the full control effect; nearly all actives have a fitted effect of over 55% in size
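Growth kinetics read by CellTiter-Glo luminescence after ≥48 hr at 37 °C. Cells: DT40 Tdp1-/- stably carrying human TDP1, 400 per well, compound exposure in the absence of CPT (DMSO vehicle).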
ClpP mod = qHTS Assay for Activators of ClpP; purified B. subtilis ClpP, FRET peptide cleavage, 20 min; Potency, µM (series often up to 57.5 µM), for the others: top-dose activity change, negative = active; hit rate 1.9% among 340,000; active means well fitted falling curve with a large enough effect; inconclusive means small, poorly fitted or top-dose-only effect; inactive means no such curve, though single readings can be large or run the other way; further: potency means the concentration at half of the fitted maximal effect; the source files actives as falling curves though it sought activators and does not explain the sign; nearly all actives have a fitted effect of over 65% in size
Target sequence (P80244 whole entry, looked up): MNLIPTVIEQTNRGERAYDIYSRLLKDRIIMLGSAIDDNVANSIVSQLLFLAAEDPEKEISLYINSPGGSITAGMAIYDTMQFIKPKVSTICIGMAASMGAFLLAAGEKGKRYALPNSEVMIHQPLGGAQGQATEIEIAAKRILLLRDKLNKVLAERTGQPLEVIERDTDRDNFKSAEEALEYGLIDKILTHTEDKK
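Purified B. subtilis ClpP, 10 microg/mL final in Tris/HCl pH8 with KCl, BSA, glycerol and Tween-20, cleaved an Abz/nitrotyrosine-quenched decapeptide. Fluorescence (ex 320, em 430) was read at 0 and 20 min at room temperature. Delta was normalized to 5.8 microM ADEP and DMSO/no-enzyme controls.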
TDP1 cell CPT = growth inhibition of DT40 Tdp1-/-;hTDP1 cells with camptothecin (screen for TDP1 inhibitors); chicken DT40 Tdp1-/-;hTDP1 cells + 20 nM CPT, ATP luminescence, 48 h; Potency, µM (doses to about 46.2 µM), for the others: at the highest dose activity change, negative = growth inhibition, usual class: inhibitors; hit rate 12% among 420,000; AID 686979; further: potency means the concentration at half of the fitted maximal effect; on the % scale 0 is the no-effect control and ±100 the full control effect; nearly all actives have a fitted effect of over 55% in size
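Chicken DT40 Tdp1-/- cells complemented with human TDP1, 400 cells/well, exposed to compounds plus 20 nM camptothecin for at least 48 h at 37 C; viability read as ATP content by CellTiter-Glo luminescence.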
D3 antag = antagonists of human D3 dopamine receptor; AID 652054; hit rate 2.5% among 360,000; P35462; D3R cells, DiscoveRx beta-arrestin luminescence, antagonist mode; active compounds read low; max response, negative = inhibition, %; in the data active means max response below about -50%; inconclusive means no clear call, values can overlap the other calls; further: on the % scale 0 is the no-effect control and ±100 the full control effect
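Cells expressing the human receptor were seeded at 1500 cells/well, incubated overnight at 37 degrees C in 5% CO2, then exposed to library compounds with dopamine controls for 90 minutes at 37 degrees C before luminescent detection.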
Numbers without * were called inactive; i = inactive; ? = inconclusive; · = not tested or not shown; [ ] = dose if it differs, or a comment. An excerpt weighted towards active compounds, which were near 21% of everything screened. Unless noted, the call rests on the fitted dose curve; in most records, active means well fitted inhibition curve with a large enough effect; inconclusive means small, poorly fitted or top-dose-only effect; inactive means flat fitted curve, though single readings scatter.

SMILES	DRD3 agonist	IL1B secr inh	TDP1 cell noCPT	ClpP mod	TDP1 cell CPT	D3 antag
CCCCNC(=O)c1nc(C2CCN(S(=O)(=O)c3ccc(Cl)cc3)CC2)oc1-c1ccccc1	-0.2	0.0	7.31µM*	20.4%	7.31µM*	-22.7
C=CCN1C2CCCC1CC(NC(=S)Nc1ccc(Cl)cc1)C2 (configuration not stated)	-9.1	-5.0	?	-0.6%	23.1µM*	3.3
C/C(=N\NC(=O)C(=O)Nc1cc(Cl)ccc1Cl)c1ccncc1	-4.2	3.1	21.9%	-2.2%	6.9%	-6.2
Cc1cc(C)cc(N(C(=O)CCC(=O)Nc2cc(C)on2)C(C(=O)NC2CCCC2)c2ccco2)c1 (configuration not stated)	-3.5	-4.6	20.6µM*	·	?	-21.1
CCCCn1c(N)c(N(CC(C)C)C(=O)CCCc2cccs2)c(=O)[nH]c1=O	0.9	i	-3.1%	-2.6%	-2.5%	-2.5
c1cc(Nc2ncnc3sc4c(c23)CCC4)ccn1	-9.7	-6.0	?	-0.7%	?	3.8
O=c1[nH][nH]c(-c2ccccc2O)c1C(C[N+](=O)[O-])c1ccc(Cl)cc1Cl (configuration not stated)	-0.9	11.0	?	-2.8%	?	-5.6
O=C1OCC/C1=C\c1ccc2c(c1)OCO2	-3.7	-8.3	-24.8%	·	9.2%	-21.7
CC1(C)Cc2c(c(N3CCOCC3)nc3sc4c(NCc5ccco5)nnnc4c23)CS1	5.0	-60.3*	18.4µM*	-1.7%	20.6µM*	61.2
CN(c1ccccc1C(=O)O)S(C)(=O)=O	1.8	-0.6	-7.1%	-3.9%	9.7%	8.1
COc1ccc(N2CCN(c3cc(C(=O)Nc4cc(OC)c(OC)c(OC)c4)ncn3)CC2)cc1OC	-2.3	34.0	18.4µM*	0.0%	14.6µM*	12.2
O=C(c1ccccc1Cl)N1CCN(Cc2ccc3c(c2)OCO3)CC1	-25.6	?	-15.0%	1.2%	-13.3%	-20.2
Cc1cnc(CNC(=O)c2csc(COCCO)n2)cn1	12.2	26.1	5.3%	-0.2%	5.5%	17.7
COc1ccc(/C=C2\SC(=N)N(c3nccs3)C2=O)cc1OC	-5.9	-1.0	5.8µM*	·	13µM*	-0.4
C/C(=C\C(=O)c1ccccc1)Nc1ccc2c(c1)OCO2	-0.9	-11.9	-23.8%	-2.0%	?	-8.9
O=C(CSc1ncccc1C(=O)Oc1ccccc1Cl)Nc1ccccc1Cl	1.9	·	?	-6.4%	?	·
C=CCc1ccc(OCCCCNC(C)CC)c(OC)c1 (configuration not stated)	-9.8	-2.3	18.4µM*	-1.9%	?	-18.7
Cc1ccc(Sc2c(C)nn(-c3ccccc3)c2OC(=O)C(C)(C)C)cc1	-2.4	·	-5.3%	-1.1%	-16.0%	·
COc1ccc(F)cc1C(=O)C1CCCN(Cc2cnc(N3CCCC3)s2)C1 (configuration not stated)	-26.3	25.6	-20.2%	·	-1.8%	-59.2*
CC(NC(=O)CCSc1nc(-c2ccco2)cc(C(F)(F)F)n1)c1ccccc1 (configuration not stated)	12.3	-29.8	?	-8.9%	13µM*	18.9
O=[N+]([O-])c1cncc([N+](=O)[O-])c1Nc1ccccc1Cl	-6.2	-21.3	23.1µM*	·	18.4µM*	-29.0
COP(=O)(OC)c1nc(-c2cccc3ccccc23)oc1NCc1ccccc1	-6.3	-22.5	18.4µM*	-11.5%	16.4µM*	2.5
CCOc1ccc(CCNC(=O)CCSCc2cccc(Cl)c2)cc1OCC	0.3	·	20.6µM*	0.5%	?	·
O=C(NCC(=O)N1CCN(Cc2c(F)cccc2Cl)CC1)c1cccc(Cl)c1	-17.5	-8.3	16.4µM*	-2.8%	6.51µM*	-5.2
O=c1c2sc3ccccc3c2n(Cc2ccccc2F)c(=O)n1CCc1ccccc1	-4.8	·	-7.1%	-10.7%	-6.6%	·
SMILES	DRD3 agonist	IL1B secr inh	TDP1 cell noCPT	ClpP mod	TDP1 cell CPT	D3 antag
CCOC(=O)c1sc(N=NC2=C(O)CCCC2=O)c(C(=O)OCC)c1C	4.6	15.8	-13.9%	-1.6%	-19.4%	-27.2
CCOC(=O)Cn1nnnc1CN(Cc1cccs1)Cc1cc2cc(C)ccc2[nH]c1=O	-16.9	5.5	?	-29.9%	?	-3.7
O=C(CC1(O)C(=O)Nc2ccccc21)c1cccc(-n2cccc2)c1 (configuration not stated)	0.8	-7.0	4.9%	-1.1%	-9.0%	11.7
Cc1ccc(C)c(CN2C(=O)c3ccccc3S(=O)c3ccc(C(=O)NCc4ccco4)cc32)c1 (configuration not stated)	-10.4	·	16.4µM*	-0.3%	?	·
CC(=O)[C@H]1CC[C@H]2[C@@H]3CC=C4C[C@@H](O)CC[C@]4(C)[C@H]3CC[C@]12C	3.7	43.6	?	0.7%	?	-7.3
CCOc1ccc(Nc2oc(-c3ccc(COc4ccc(C)cc4)o3)nc2C#N)cc1	5.9	·	?	48.9%	?	·
Cc1ccc2nc(NC(=O)CSc3nccn3Cc3ccc(F)cc3)sc2c1	-1.6	·	18.4µM*	-2.1%	16.4µM*	·
Cc1ccc(NC(=O)CN(C)C(=O)c2ccc3[nH]c4c(c3c2)CC(C)CC4)cc1 (configuration not stated)	-12.2	-50.9*	-36.8%	-3.2%	?	1.8
NNC(=O)c1cc(-c2ccc(N)cc2)nc2ccc(Br)cc12	-6.5	-20.3	14.6µM*	0.5%	?	11.2
Cc1ccc(C(C(=O)Nc2ccc(C(C)C)cc2)N(C)C(=O)c2ccc(=O)[nH]c2)cc1 (configuration not stated)	-4.0	-14.7	18.4µM*	·	-10.3%	4.1
COc1ccccc1Cc1c(-c2ccc(Cl)cc2)nc2c(C)cc(Br)cn12	-8.1	0.0	7.31µM*	-0.7%	6.51µM*	?
COc1cc(OC)c(-c2oc3ccccc3c(=O)c2O)c(OC)c1	-11.9	9.1	7.31µM*	28.2µM*	8.2µM*	-18.1
COc1ccc(OC)c(-c2csc(NC(=O)c3ccc(F)cc3)n2)c1	4.4	-1.8	?	-27.5%	7.31µM*	3.2
Cc1sc2ncn(CC(=O)N3CCN(c4ccccc4)CC3)c(=O)c2c1S(=O)(=O)N1CCOCC1	1.8	3.2	?	·	17.6%	9.7
CN1CCN(CCCCOc2ccc(Br)cc2)CC1	-1.2	-14.9	?	0.6%	?	-6.6
COc1ccc(S(=O)(=O)N2CCN(CCOc3ccccc3Cl)CC2)cc1OC	35.6*	-15.9	?	-2.0%	23.1µM*	-21.9
Cc1ccc(Cl)cc1N(C)C(=O)c1noc2c1CCCCC2	-19.2	·	-30.0%	-3.1%	?	·
CC(C)C1C(=O)N(Cc2cn(Cc3ccco3)nn2)CCS(=O)(=O)N1Cc1ccc(-c2ccc(Cl)c(Cl)c2)cc1 (configuration not stated)	8.3	-22.7	3.26µM*	-3.6%	4.61µM*	21.1
COc1ccc(N=C2S/C(=C\c3cc(C)n(C)c3C)C(=O)N2CC(C)C)cc1	-2.6	-2.0	18.4µM*	-2.6%	?	4.7
